Reference: ChEMBL document CHEMBL1201862, “PubChem BioAssay data set” (2004)
Out of some 420,000 compounds screened, about 64,000 (15%) were called active. About 27% were inconclusive and are not listed. The calls are words filed in the database; no cut-off is given here. Many of the other results were omitted from the sample, so actives are more common in it than they were.

The molecules below were run against Tyrosyl-DNA phosphodiesterase 1 (Homo sapiens) (UniProt Q9NUW8) (assay: qHTS for Inhibitors of human tyrosyl-DNA phosphodiesterase 1 (TDP1): qHTS in cells in absence of CPT.).
Type: functional

Chain of Tyrosyl-DNA phosphodiesterase 1 (Homo sapiens) (Q9NUW8 whole entry): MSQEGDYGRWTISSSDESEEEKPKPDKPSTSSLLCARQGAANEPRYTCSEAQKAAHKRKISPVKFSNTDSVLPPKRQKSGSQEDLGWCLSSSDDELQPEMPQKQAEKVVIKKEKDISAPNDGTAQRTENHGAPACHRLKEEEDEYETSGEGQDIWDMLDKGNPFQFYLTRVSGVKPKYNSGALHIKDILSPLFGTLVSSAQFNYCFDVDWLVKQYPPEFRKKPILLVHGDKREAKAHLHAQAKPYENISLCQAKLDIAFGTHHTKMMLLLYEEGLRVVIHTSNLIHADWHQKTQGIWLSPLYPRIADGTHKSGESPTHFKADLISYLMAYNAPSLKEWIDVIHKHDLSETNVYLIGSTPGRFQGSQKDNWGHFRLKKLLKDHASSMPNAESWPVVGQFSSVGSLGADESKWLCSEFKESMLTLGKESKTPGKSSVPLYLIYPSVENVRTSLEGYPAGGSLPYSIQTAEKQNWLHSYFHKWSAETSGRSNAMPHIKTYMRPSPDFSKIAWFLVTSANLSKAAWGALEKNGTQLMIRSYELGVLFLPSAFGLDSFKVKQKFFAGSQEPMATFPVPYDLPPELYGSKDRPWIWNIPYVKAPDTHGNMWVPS

Potency, active:
CCOc1ccc(N2C(=O)c3ccccc3N/C2=C\N2CCN(C(=O)c3ccco3)CC2)cc1 10 µM, Cc1cccc2c1N(CCCCI)C=S2C (stereo not drawn) 3.98 µM, O=C(/C=C/c1ccc(Cl)cc1)c1cccs1 7.5 µM, ICCCCN1C=S(CI)c2ccccc21 (stereo not drawn) 8.91 µM, COc1ccc(OC)c(/C=C/c2cccc3c2N(CCCCI)C=S3/C=C/c2cc(OC)ccc2OC)c1 (stereo not drawn) 7.08 µM, CN(C)c1ccc(/C=C/c2cccc3c2N(CCCCI)C=S3/C=C/c2ccc(N(C)C)cc2)cc1 (stereo not drawn) 15.8 µM, CC(C)C(C)c1cccc2c1NC=S2C(C)C(C)C (stereo not drawn) 5.62 µM, COc1ccccc1/C=C/C(=O)c1cccs1 5.96 µM
